Screening data deposited in PubChem BioAssay by NMMLSC.
Rac1 wt GTP bind – modulators of human Rac1 wildtype GTP binding; 190,000 tested, 0.27% active; P63000; GTP binding activity (% of control), % at 10 µM; GST-Rac1 beads, fluorescent GTP binding, flow cytometry; actives lie on both sides; 0 = cold GTP competed, 100 = untreated;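 active = GTP binding activity at least 20 points away from the 100% control level, either lower or higher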
HRas wt GTP – changes GTP binding to wildtype human HRas. GST-Ras wt beads, Bodipy-FL-GTP binding, flow cytometry; actives lie on both sides. GTP binding activity, % at 10 µM. 190,000 tested, 0.14% active. AID 759;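 active = GTP binding activity at least 20% away from the 100% baseline, either lowered as inhibitor or raised as activator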;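 also: 0% = unlabeled GTP competition control and 100% = no-compound control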
Target sequence (P01112 whole entry, looked up): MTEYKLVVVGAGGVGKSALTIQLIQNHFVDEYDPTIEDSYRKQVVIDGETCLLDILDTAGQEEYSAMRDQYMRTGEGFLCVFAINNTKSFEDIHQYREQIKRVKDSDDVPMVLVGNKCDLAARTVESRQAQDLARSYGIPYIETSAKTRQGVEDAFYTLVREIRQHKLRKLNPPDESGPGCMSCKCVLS
Rac1 act GTP bind – modulators of GTP binding to human Rac1 activated mutant; P63000; GST-Rac1 activated beads, fluorescent GTP binding, flow cytometry; actives lie on both sides; 100% means binding = to untreated wells; percent activity (GTP binding), % at 10 µM; 190,000 tested, 0.11% active;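 active = GTP binding at least 20 percentage points away from the 100% baseline, in either direction, so actives lie on both sides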
Cdc42 wt GTP – changes GTP binding to wildtype human Cdc42; AID 761; GST-Cdc42 beads, Bodipy-GTP binding, flow cytometry; actives lie on both sides; percent activity (GTP binding), % at 10 µM; 190,000 tested, 0.2% active; P60953;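 active = percent activity GTP binding at least 20 points away from the 100% baseline, either down as inhibitor or up as activator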;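 also: median bead fluorescence of bound Bodipy-FL-GTP at 100 nM; 0% = excess unlabeled GTP control and 100% = no compound control; below 100% means less GTP binding so inhibitor and above means activator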
Target sequence (P60953 whole entry, looked up): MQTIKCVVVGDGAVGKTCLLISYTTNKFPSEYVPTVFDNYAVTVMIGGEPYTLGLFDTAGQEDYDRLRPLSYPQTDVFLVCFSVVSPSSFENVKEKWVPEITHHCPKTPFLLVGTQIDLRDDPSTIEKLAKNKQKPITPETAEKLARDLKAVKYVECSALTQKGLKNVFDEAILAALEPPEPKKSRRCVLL
Rab2 wt GTP – changes GTP binding to wildtype dog Rab2A, up or down; GST-Rab2 wt beads, Bodipy-GTP binding, flow cytometry; P61105; GTP binding activity, % at 10 µM; 190,000 tested, 0.19% active;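 active = GTP binding activity at least 20 points away from 100%, either lowered or raised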;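 also: 0% = beads with excess unlabeled GTP and 100% = no-compound control corrected for plate trend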
Rab7 wt GTP bind – dog Rab7 wildtype GTP binding, inhibitors and activators; GST-Rab7 beads, fluorescent GTP binding, flow cytometry; actives lie on both sides; untreated = 100%, excess cold GTP = 0%; GTP binding activity (percent of control), % at 10 µM; 190,000 tested, 0.055% active; AID 758;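 active = fluorescent GTP binding to Rab7 beads changed by at least 20 points from the 100% baseline, either direction, mostly lower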;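 also: median green fluorescence of bound Bodipy-FL-GTP per Rab7 bead population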
* hit, by the source's call; [ ] = remark or other dose. This is a sample that favours compounds with a hit; in the whole collection about 0.38% have one here.

Results for CCN=C1S/C(=C\c2cn(CC)c3ccccc23)C(=O)N1CC ?
Rac1 wt GTP bind: 103; HRas wt GTP: 102; Rac1 act GTP bind: 100; Cdc42 wt GTP: 100; Rab2 wt GTP: 102; Rab7 wt GTP bind: 103

Results for Cc1ccc(N=Nc2c(=O)[nH]n3c(C)cc(C)nc23)cc1 ?
Rac1 wt GTP bind: 98; HRas wt GTP: 97; Rac1 act GTP bind: 95; Cdc42 wt GTP: 100; Rab2 wt GTP: 100; Rab7 wt GTP bind: 99

What do the screens show for `CCOC(=O)c1ccc(NC(=S)NCCc2ccc(F)cc2)cc1`?
Rac1 wt GTP bind: 96; HRas wt GTP: 95; Rac1 act GTP bind: 92; Cdc42 wt GTP: 95; Rab2 wt GTP: 98; Rab7 wt GTP bind: 102

Results for O=C(COc1ccc(C(=O)c2ccccc2)cc1)NCC(=O)Nc1ccccc1Br ?
Rac1 wt GTP bind: 92; HRas wt GTP: 94; Rac1 act GTP bind: 89; Cdc42 wt GTP: 93; Rab2 wt GTP: 91; Rab7 wt GTP bind: 95

How did CCn1c2ccccc2c2nnc(SCC(=O)NCCOC)nc21 do in these assays?
Rac1 wt GTP bind: 105; HRas wt GTP: 101; Rac1 act GTP bind: 99; Cdc42 wt GTP: 97; Rab2 wt GTP: 35*; Rab7 wt GTP bind: 100

Results for CCOC(=O)c1cc(C(=O)OCC)c(=O)[nH]c1C ?
Rac1 wt GTP bind: 111; HRas wt GTP: 97; Rac1 act GTP bind: 100; Cdc42 wt GTP: 107; Rab2 wt GTP: 100; Rab7 wt GTP bind: 97

How did COc1ccc(/C=C2\SC(=S)N(CCCC(=O)NNC(=O)c3ccccc3O)C2=O)cc1 do in these assays?
Rac1 wt GTP bind: 79*; HRas wt GTP: 80; Rac1 act GTP bind: 87; Cdc42 wt GTP: 78*; Rab2 wt GTP: 80; Rab7 wt GTP bind: 92

How did CC(C)Sc1nc(-c2ccccc2)cc(=O)[nH]1 do in these assays?
Rac1 wt GTP bind: 128*[activator]; HRas wt GTP: 110; Rac1 act GTP bind: 105; Cdc42 wt GTP: 115; Rab2 wt GTP: 109; Rab7 wt GTP bind: 104

How did CCOC(=O)/C(=N\Nc1ccccc1Cl)N(C)C1CCCCC1 do in these assays?
Rac1 wt GTP bind: 93; HRas wt GTP: 96; Rac1 act GTP bind: 93; Cdc42 wt GTP: 94; Rab2 wt GTP: 99; Rab7 wt GTP bind: 104

What do the screens show for `Cc1nc2nc(SCC(=O)NCCN3CCOCC3)nn2c(C)c1Cc1ccccc1`?
Rac1 wt GTP bind: 103; HRas wt GTP: 100; Rac1 act GTP bind: 100; Cdc42 wt GTP: 99; Rab2 wt GTP: 100; Rab7 wt GTP bind: 100

Results for Nc1nn2c(-c3ccccc3)cc(=O)[nH]c2c1N=Nc1ccc(Br)cc1 ?
Rac1 wt GTP bind: 76*; HRas wt GTP: 82; Rac1 act GTP bind: 76*; Cdc42 wt GTP: 75*; Rab2 wt GTP: 75*; Rab7 wt GTP bind: 85

Results for COc1ccc(-c2csc(NC(=O)Cc3cccc4ccccc34)c2C(=O)O)cc1 ?
Rac1 wt GTP bind: 70*; HRas wt GTP: 78*; Rac1 act GTP bind: 82; Cdc42 wt GTP: 76*; Rab2 wt GTP: 75*; Rab7 wt GTP bind: 81
